{
  "source": "the supplement of paper PMC13380429",
  "note": "Unmarked numbers belong to inactive results.",
  "data": [
    {"tested_on": "Vero E6 infected with SARS-CoV-2", "assay": "inhibition of SARS-CoV-2 cytopathic effect; higher = more antiviral protection, active = above 15", "details": "10000 nM; 48 h", "units": {"inhibition of SARS-CoV-2 cytopathic effect": "%"}, "values": [
      {"smiles": "CCCCC1=NC2(CCCC2)C(=O)N1Cc1ccc(-c2ccccc2-c2nnn[nH]2)cc1", "note": "[irbesartan]", "inhibition of SARS-CoV-2 cytopathic effect": 0.85},
      {"smiles": "CCCCCCCCCCCCCCSCC(=O)O", "note": "[tetradecylthioacetic-acid]", "inhibition of SARS-CoV-2 cytopathic effect": 1.48},
      {"smiles": "COc1c(N2C[C@@H]3CCCN[C@@H]3C2)c(F)cc2c(=O)c(C(=O)O)cn(C3CC3)c12", "note": "[moxifloxacin]", "inhibition of SARS-CoV-2 cytopathic effect": 1.03},
      {"smiles": "CC(C)(F)C[C@H](N[C@@H](c1ccc(-c2ccc(S(C)(=O)=O)cc2)cc1)C(F)(F)F)C(=O)NC1(C#N)CC1", "note": "[odanacatib]", "inhibition of SARS-CoV-2 cytopathic effect": 0.04},
      {"smiles": "O=c1ncn2nc(Sc3ccc(F)cc3F)ccc2c1-c1c(Cl)cccc1Cl", "inhibition of SARS-CoV-2 cytopathic effect": 1.38},
      {"smiles": "COc1ccc(CCNCC(O)COc2cccc(C)c2)cc1OC", "note": "(centres undefined) [bevantolol]", "inhibition of SARS-CoV-2 cytopathic effect": -5.37},
      {"smiles": "C[C@@H](CN)CC(=O)O", "note": "[3-methyl-GABA]", "inhibition of SARS-CoV-2 cytopathic effect": -0.34},
      {"smiles": "Oc1cc(O)c2cc(O)c(-c3cc(O)c(O)c(O)c3)[o+]c2c1", "note": "[delphinidin]", "inhibition of SARS-CoV-2 cytopathic effect": -3.76},
      {"smiles": "O=C(O)c1ccc(Nc2ncc3c(n2)-c2ccc(Cl)cc2C(c2c(F)cccc2F)=NC3)cc1", "inhibition of SARS-CoV-2 cytopathic effect": -1.05}
    ]}
  ]
}
